GDH-TPI inh – GDH-TPI coupling enzyme inhibitors, primary screen, artefact control for M. tuberculosis FBA inhibitor project, biochemical, absorbance, full deck. 360,000 compounds, 1.2% hits. inhibition, % at 4.8 µM. GDH-TPI coupled enzyme counterscreen, NADH absorbance;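 note: 0% = DMSO wells and 100% = wells lacking the enzyme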
CCHFV vOTU inh – CCHFV vOTU protease inhibitors, primary screen, biochemical, Pep-AMC substrate, fluorescence | AID 651958, 2012 | inhibition, % at 11.5 µM | 370,000 compounds, 0.55% hits | Crimean-Congo hemorrhagic fever virus L polyprotein viral ovarian tumor (vOTU) protease …; note: 0% = vehicle wells with enzyme and 100% = no enzyme wells
MazF activator – activators of E. coli MazEF toxin-antitoxin RNase, primary screen, biochemical, fluorescence, uHTS; Endoribonuclease toxin MazF (Escherichia coli (strain K12)), P0AE70; FAM/BHQ RNA-DNA oligo cleavage fluorescence, 5 h; activation, % at 20 µM; 350,000 compounds, 0.32% hits; in the data active = activation above about 50%
Target sequence (P0AE70 whole entry, looked up): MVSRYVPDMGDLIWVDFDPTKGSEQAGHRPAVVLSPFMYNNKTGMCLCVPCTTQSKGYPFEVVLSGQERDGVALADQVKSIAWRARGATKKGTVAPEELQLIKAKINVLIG
Mtb bLac sens – beta-lactam sensitization of Mtb H37Rv, H37Rv | M. tuberculosis H37Rv growth with meropenem, percent inhibition | AID 434955, 2010 | 330,000 compounds, 0.27% hits | inhibition, % at 25 µM; call rule not given here;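 note: growth measured after seven days incubation then overnight dye step; 0% = bacteria only wells and 100% = bacteria with antibiotic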
FBA Mtb inh – Mtb FBA enzyme inhibitors, primary screen, biochemical, fluorescence, strain H37Rv; purified M. tuberculosis FBA, fluorescence read-out; AID 588726, 2011; inhibition, % at 1 µM; Fructose-bisphosphate aldolase (Mycobacterium tuberculosis (strain ATCC 25618 / H37Rv)), …; 360,000 compounds, 2.3% hits; in the data active = inhibition above about 27%;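 note: 0% = vehicle and 100% = reference inhibitor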
Target sequence (P9WQA3 whole entry, looked up): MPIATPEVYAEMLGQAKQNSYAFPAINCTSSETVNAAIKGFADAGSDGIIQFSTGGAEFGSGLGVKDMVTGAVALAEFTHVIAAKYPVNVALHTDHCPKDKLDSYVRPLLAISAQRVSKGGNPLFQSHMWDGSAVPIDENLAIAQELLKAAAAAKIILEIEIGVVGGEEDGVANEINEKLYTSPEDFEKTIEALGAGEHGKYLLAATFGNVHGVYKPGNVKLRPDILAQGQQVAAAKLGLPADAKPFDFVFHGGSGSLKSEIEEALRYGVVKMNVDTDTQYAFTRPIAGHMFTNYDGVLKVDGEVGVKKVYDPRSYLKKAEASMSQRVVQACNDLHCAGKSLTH
Starred values were filed as active, the others as inactive; ! = repeats disagree. An excerpt weighted towards active compounds, which were near 4% of everything screened. Cut-off read from the data, not from the text of the source, unless noted: active = inhibition above about 30%; inactive = the rest.

`Nc1c(C(=O)NCC2CCCO2)c2nc3ccccc3nc2n1/N=C/c1ccncc1` (stereo not given) gave GDH-TPI inh 1.3, CCHFV vOTU inh -2.6, MazF activator -15.4 and FBA Mtb inh 1.2.
O=C(CSc1nnc(-c2cccnc2)n1-c1ccc(Cl)cc1)c1ccc(F)cc1 was read as CCHFV vOTU inh 2.0.
For COc1ccc(C(=O)N2CCN(c3nc4cc(C)cc(C)c4cc3C#N)CC2)cc1 the results were GDH-TPI inh -0.9, CCHFV vOTU inh -7.8, MazF activator 1.0 and FBA Mtb inh 11.3.
For Cc1cccc(NC(=O)N2CCN(Cc3ccccc3)CC2)c1 the results were GDH-TPI inh -4.6, CCHFV vOTU inh -7.3, MazF activator -1.6, Mtb bLac sens -16.7 and FBA Mtb inh -0.4.
For O=C(O)c1ccc(-c2nc(-c3ccccc3)c(-c3ccccc3)[nH]2)cc1 the results were GDH-TPI inh 29.7, CCHFV vOTU inh -343.3, MazF activator -1.9, Mtb bLac sens 11.7 and FBA Mtb inh active.
Screening CC1(C)SC(=S)N(/N=C/c2ccc(O)cc2)C1N(O)C(=O)Nc1ccc([N+](=O)[O-])cc1 (stereo not given) returned GDH-TPI inh 35.0*, CCHFV vOTU inh 1.8, MazF activator -3.4, Mtb bLac sens 5.7 and FBA Mtb inh -1.4.
Screening COc1cccc(/C=N/Nc2nc3ccccc3[nH]2)c1O returned GDH-TPI inh 35.8*, CCHFV vOTU inh 15.2, MazF activator -11.4, Mtb bLac sens 53.2 and FBA Mtb inh -3.9.
O=C(NCc1ccccc1)[C@@H]1CCCN1C(=O)[C@@H](NS(=O)(=O)c1ccc(F)cc1F)c1ccccc1 was read as CCHFV vOTU inh 4.5.
Screening CN1c2ccccc2C(O)=C(C(=S)Nc2ccccc2)S1(=O)=O returned GDH-TPI inh 31.5*, CCHFV vOTU inh 16.4, MazF activator 1.1, Mtb bLac sens inconclusive and FBA Mtb inh -5.1.
Oc1cccc(/C=N/Nc2ncnc3c2ncn3Cc2ccccc2)c1 was read as GDH-TPI inh 36.7*, CCHFV vOTU inh 27.5, MazF activator 6.8, Mtb bLac sens 4.7 and FBA Mtb inh 2.0.
Screening O=C(Nc1c(-c2ccccc2)nc2ncccn12)c1ccccc1 returned CCHFV vOTU inh -8.0.
Screening COc1ccccc1NS(=O)(=O)c1cccc(NC(=O)Nc2cccc(Cl)c2)c1 returned GDH-TPI inh 0.0, CCHFV vOTU inh -1.2, MazF activator 77.2*, Mtb bLac sens 1.4 and FBA Mtb inh -3.0.
For Cc1ccn(CCC(=O)NC2CC(C)(C)Cc3c2cnn3-c2ccccc2C)n1 (stereo not given) the results were GDH-TPI inh -5.0, CCHFV vOTU inh 6.1, MazF activator 0.5, Mtb bLac sens -0.8 and FBA Mtb inh 1.0.
For Cc1c(NCc2nc3ccccc3[nH]2)c(=O)n(-c2ccccc2)n1C the results were GDH-TPI inh 40.0*, CCHFV vOTU inh 19.4, MazF activator 9.1, Mtb bLac sens -1.0 and FBA Mtb inh -1.9.
For COCCCn1c(=NC(=O)c2ccccc2)c(C#N)cc2c(=O)n3cccc(C)c3nc21 the results were GDH-TPI inh -6.2, CCHFV vOTU inh -112.9, MazF activator 10.9, Mtb bLac sens 8.9 and FBA Mtb inh 174.0*.
For Cc1ccsc1/C=N/Nc1nc2ccccc2[nH]1 the results were GDH-TPI inh 31.9*, CCHFV vOTU inh 18.3, MazF activator 5.9 and FBA Mtb inh 5.2.
`CN1[C@@H](Cc2ccccc2)COc2cccc(N3CCCC3)c2S1(=O)=O` gave CCHFV vOTU inh 4.8.
`CC1(C)CC(N2CCN(Cc3ccccc3)CC2)=CC(=[N+]2CCCCC2)C1` gave GDH-TPI inh 63.6*, CCHFV vOTU inh 9.0, MazF activator -8.7, Mtb bLac sens -13.0 and FBA Mtb inh 0.3.
Screening O=C(N/N=C\c1ccc(-c2ccc([N+](=O)[O-])cc2)o1)c1ccc2c(c1)OCO2 returned GDH-TPI inh 7.4, CCHFV vOTU inh -1.9, MazF activator 86.3*, Mtb bLac sens 9.4 and FBA Mtb inh -4.7.
For O=C(NCCCNc1ccc(C(F)(F)F)cc1[N+](=O)[O-])c1ccc(F)cc1 the results were GDH-TPI inh 16.2, CCHFV vOTU inh 17.0, MazF activator 61.5*, Mtb bLac sens 57.0 and FBA Mtb inh -6.0.
`CCOCCCNC(=O)c1cc2c(s1)-c1ccccc1SC2` gave GDH-TPI inh 4.4, CCHFV vOTU inh 15.9, MazF activator -2.5, Mtb bLac sens 6.2 and FBA Mtb inh -3.8.
COc1ccc(-n2cc3c(-c4cccc(Br)c4)nnc(C)c3n2)cc1 was read as GDH-TPI inh 5.8, CCHFV vOTU inh 4.7, MazF activator 51.8*, Mtb bLac sens 81.1 and FBA Mtb inh 1.2.
For CCOC(=O)c1cc2c(=O)n3ccccc3nc2n(CC(C)C)c1=NC(=O)c1ccco1 the results were GDH-TPI inh 8.8, CCHFV vOTU inh -76.9, MazF activator 6.3, Mtb bLac sens 1.8 and FBA Mtb inh 135.0*.
For Nn1c(SCC(=O)Nc2cccc3ccccc23)nnc1-c1n[nH]c2c1CCC2 the results were CCHFV vOTU inh -3.6.
`Cc1cc(C(=O)N/N=C/c2c(C)[nH]c3ccccc23)n[nH]1` gave GDH-TPI inh 55.9*, CCHFV vOTU inh 4.0, MazF activator -9.2, Mtb bLac sens 4.9 and FBA Mtb inh -0.6.
`Cc1ccc(NC(=O)NNC(=O)CSC2CCc3ccccc32)c(C)c1` (stereo not given) gave CCHFV vOTU inh -7.5.
Screening COc1ccc(/C=C2/SC(=O)N(CCC(=O)Nc3ccc(S(=O)(=O)Nc4nccs4)cc3)C2=O)cc1 returned GDH-TPI inh 33.8*, CCHFV vOTU inh 10.1, MazF activator -8.6, Mtb bLac sens -6.7 and FBA Mtb inh -5.9.
Screening COc1ccccc1N1CCN(C(=O)CSc2nc(-c3ccco3)cc(C(F)(F)F)n2)CC1 returned GDH-TPI inh 31.7*, CCHFV vOTU inh 17.3, MazF activator -8.0, Mtb bLac sens 15.0 and FBA Mtb inh 0.3.
For Cc1ccc(NC(=S)C2=C(O)c3ccccc3N(C)S2(=O)=O)cc1 the results were GDH-TPI inh 38.4*, CCHFV vOTU inh 8.0, MazF activator -7.6, Mtb bLac sens 26.0 and FBA Mtb inh -7.3.
For NC(=O)c1ccc2c(=O)n3c(-c4cc(Cl)c(N)c(Cl)c4)csc3nc2c1 the results were GDH-TPI inh 10.8, CCHFV vOTU inh 2.3, MazF activator -7.5, Mtb bLac sens -2.6 and FBA Mtb inh 2.6.
For CCOCCCn1c(=NC(=O)c2cccs2)c(C#N)cc2c(=O)n3cccc(C)c3nc21 the results were GDH-TPI inh 13.0, CCHFV vOTU inh -70.9, MazF activator 14.6, Mtb bLac sens -9.9 and FBA Mtb inh active.

From PubChem BioAssay
